Screening results: PubChem, National Center for Advancing Translational Sciences (NCATS)
Sampled rows, rich in hits. Any-hit rate of the full collection: about 19%.
HT1080 IDH1KD tx – qHTS for induction of synthetic lethality in tumor cells producing 2HG: qHTS for the HT-1080-IDH1KD cell line; HT-1080 IDH1 knockdown viability, ATP luminescence, 48 h; Potency, µM (highest dose often 46.1 µM), most hits filed as cytotoxic; 360,000 compounds, 2% hits; AID 686971, 2013
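Knockdown cells (IDH1KD HT-1080) received compounds 2 h after plating at 750 cells/well and were kept 48 h at 37 °C in 5% FBS RPMI. A CellTiter-Glo luminescence read gave % activity for curve fitting.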
KB-3-1 tox – qHTS assay for MDR1-selective chemotherapeutics: Primary screen using the parental adenocarcinoma cell KB-3-1 | 400,000 compounds, 1.4% hits | AID 1347075, 2019 | KB-3-1 viability, CellTiter-Glo ATP luminescence, 72 h | Potency, µM (doses to about 46.1 µM), usual class: cytotoxic; note: nearly all actives have a fitted effect of over 60% in size
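Using CellTiter-Glo luminescence, growth of non-resistant KB-3-1 adenocarcinoma cells is assessed 72 h after pin-tool compound addition at 37 °C. Normalized responses across the concentration series yield fitted curves.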
TDP1 cell noCPT – qHTS for Inhibitors of human tyrosyl-DNA phosphodiesterase 1 (TDP1): qHTS in cells in absence of CPT; DT40 Tdp1-/- hTDP1 cells, no CPT, ATP luminescence, 48 h; 420,000 compounds, 15% hits; Potency, µM (doses to about 46.2 µM), hits mostly inhibitors; note: nearly all actives have a fitted effect of over 55% in size
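Growth of hTDP1-complemented DT40 Tdp1-knockout cells is measured by ATP luminescence after at least 48 hr compound exposure at 37 °C, with DMSO substituting for the 20 nM CPT used in the parallel screen.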
HT1080NT lethal – qHTS for induction of synthetic lethality in tumor cells producing 2HG: qHTS for the HT-1080-NT fibrosarcoma cell line | HT-1080-NT fibrosarcoma viability, CellTiter-Glo ATP luminescence, 48 h | 360,000 compounds, 1.6% hits | Potency, µM (doses to about 46.1 µM), most hits filed as cytotoxic;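 note: NT is the 2HG producing partner of a matched IDH1 knockdown line; nearly all actives have a fitted effect of over 55% in size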
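Fibrosarcoma NT cells, 750 per well in 5% FBS RPMI, were exposed to compound for 48 hours. Viability: CellTiter-Glo luminescence.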
TDP1 cell CPT – qHTS for Inhibitors of human tyrosyl-DNA phosphodiesterase 1 (TDP1): qHTS in cells in presence of CPT | chicken DT40 Tdp1-/-;hTDP1 cells + 20 nM CPT, ATP luminescence, 48 h | Potency, µM (highest dose often 46.2 µM), most hits filed as inhibitors | 420,000 compounds, 12% hits; note: nearly all actives have a fitted effect of over 55% in size
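Cell growth measured by CellTiter-Glo luminescence after a minimum 48 h, 37 C compound exposure with 20 nM CPT in Tdp1-knockout DT40 cells stably expressing hTDP1, seeded 400/well; qHTS titration format.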
KB-V1 cytotox – qHTS assay for MDR1-selective chemotherapeutics: Primary screen using the drug-selected MDR subline cells KB-V1; KB-V1 MDR cells viability, CellTiter-Glo, 72 h; Potency, µM (doses to about 46.1 µM), actives largely listed as cytotoxic; 400,000 compounds, 3.4% hits; AID 1347076, 2019; note: nearly all actives have a fitted effect of over 60% in size
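Readout: CellTiter-Glo luminescence, 10 min after addition. Cells: KB-V1 MDR subline, 72 h at 37 degrees C with compound. Analysis: corrected, normalized data fitted to concentration-effect curves.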
Each line names hits and unclear results; the compound was inactive in the other large screens. Calls come from the whole dose curve; as a rule, active = well fitted curve in the direction sought with a large enough effect; inconclusive = small, poorly fitted or top-dose-only effect, or another doubt; inactive = no such curve, though single readings can be large; an effect the other way counts as inactive or inconclusive.

CCOc1ccc(N=Cc2ccc([N+](=O)[O-])cc2)c(O)c1	TDP1 cell noCPT 11.6µM, TDP1 cell CPT 23.1µM, KB-V1 cytotox inconclusive
O=S(=O)(NC1c2cccc3cccc(c23)C1Sc1ncccn1)c1ccc(Cl)cc1 (centres undefined)	KB-3-1 tox inconclusive, TDP1 cell noCPT inconclusive, TDP1 cell CPT inconclusive
O=C1CSC(=S)N1N=Cc1ccccc1O	TDP1 cell noCPT 9.2µM, TDP1 cell CPT inconclusive
C=C1C(=O)OC2C1CCC(C)=C1C(=O)C3OC3(C)C12 (centres undefined)	HT1080 IDH1KD tx 16.4µM, KB-3-1 tox inconclusive, TDP1 cell noCPT 0.184µM, HT1080NT lethal inconclusive, TDP1 cell CPT 0.058µM, KB-V1 cytotox inconclusive
CCCCCOc1ccc(NC(=O)C(=O)NCC2CCCN2CC)cc1 (centres undefined)	TDP1 cell noCPT inconclusive, TDP1 cell CPT 16µM
CC(C)Oc1ccc(CNC(=O)CN2C(=O)CCn3nc(-c4cn(C)c5ccccc45)cc32)cc1	TDP1 cell noCPT inconclusive, TDP1 cell CPT inconclusive (no result: HT1080 IDH1KD tx, HT1080NT lethal)
O=C(NC(c1ccc(Cl)cc1)c1ccccn1)C1CCN(CCOc2ccc(Cl)cc2Cl)CC1 (centres undefined)	HT1080 IDH1KD tx inconclusive, KB-3-1 tox inconclusive, TDP1 cell noCPT 18.4µM, HT1080NT lethal inconclusive, TDP1 cell CPT inconclusive, KB-V1 cytotox inconclusive
S=C(NCc1ccccc1)NCc1ccco1	none
CC(C)CCNS(=O)(=O)c1ccc(N2CCCCS2(=O)=O)cc1	KB-3-1 tox inconclusive, TDP1 cell noCPT 9.2µM, TDP1 cell CPT 11.6µM (no result: HT1080 IDH1KD tx, HT1080NT lethal)
Cc1ccc(-c2nnc(N3CCOCC3)c3ccccc23)cc1S(=O)(=O)NCC1CCCO1 (centres undefined)	TDP1 cell noCPT 26µM, TDP1 cell CPT inconclusive
Cc1c(F)cccc1NS(=O)(=O)c1ccc2c(c1)c(C)cc(=O)n2C	TDP1 cell noCPT inconclusive, TDP1 cell CPT inconclusive
COc1ccc(/C=N/Nc2ccc([N+](=O)[O-])cc2)cc1O	HT1080 IDH1KD tx inconclusive, KB-3-1 tox inconclusive, TDP1 cell noCPT inconclusive, TDP1 cell CPT inconclusive, KB-V1 cytotox inconclusive
CCC1=NN(C(=O)COc2ccccc2)C(O)(c2ccncc2)C1 (centres undefined)	TDP1 cell noCPT 16.4µM, TDP1 cell CPT inconclusive
CCCN(Cc1cc2cc(OC)ccc2[nH]c1=O)C(=O)c1ccco1	TDP1 cell noCPT 16.4µM, TDP1 cell CPT 29.1µM
COc1ccc(-c2csc(NC(C)c3nc4cc(Cl)c(N5CCCCC5)cc4n3CCCO)n2)cc1 (centres undefined)	HT1080 IDH1KD tx inconclusive, KB-3-1 tox inconclusive, TDP1 cell noCPT inconclusive, HT1080NT lethal inconclusive, TDP1 cell CPT 26µM
O=C1CSC(=S)N1N=Cc1cccc(OCc2ccccc2)c1	none
CCN(CC)C(=O)C1=C(C)N(CCCOC)C(=O)C(CC(=O)NCCCCc2ccccc2)C1 (centres undefined)	none
COc1cc(C=O)ccc1OCCCOc1ccc([N+](=O)[O-])cc1	TDP1 cell noCPT inconclusive, TDP1 cell CPT inconclusive
Cc1ccc(C)c(N2CCN(C(=O)Nc3cn(CC(C)C)c(=O)c4ccccc34)CC2)c1	KB-3-1 tox inconclusive, TDP1 cell noCPT 16µM, TDP1 cell CPT 13µM (no result: HT1080 IDH1KD tx, HT1080NT lethal)
Cc1cc(C)cc(NS(=O)(=O)c2ccc(N3CCCCS3(=O)=O)cc2)c1	TDP1 cell noCPT 14.6µM, TDP1 cell CPT 11.6µM, KB-V1 cytotox inconclusive (no result: HT1080 IDH1KD tx, HT1080NT lethal)
CCOC(=O)N1CCN(C(=O)CCc2ccc(S(=O)(=O)NCCc3ccccc3)cc2)CC1	TDP1 cell noCPT inconclusive, TDP1 cell CPT inconclusive, KB-V1 cytotox 16µM
Cc1cccc(-c2nc(CCNC(=O)c3ccccc3Br)cs2)c1	TDP1 cell noCPT 21µM, TDP1 cell CPT 18µM (no result: HT1080 IDH1KD tx, KB-3-1 tox, HT1080NT lethal, KB-V1 cytotox)
Cc1ccc2c(CC(=O)NCc3ccccc3)coc2c1C	KB-3-1 tox inconclusive, TDP1 cell noCPT 3.26µM, TDP1 cell CPT 4.11µM, KB-V1 cytotox inconclusive (no result: HT1080 IDH1KD tx, HT1080NT lethal)
CCCCC(=O)OC1=C(C(C)=O)N(Cc2ccccc2)S(=O)(=O)c2ccccc21	TDP1 cell noCPT inconclusive, TDP1 cell CPT inconclusive (no result: HT1080 IDH1KD tx, HT1080NT lethal)
COc1ccc(C2N(C(=O)CN3CCCC3)CCCN2S(=O)(=O)c2ccccc2)cc1 (centres undefined)	none
O=[N+]([O-])c1ccc(Cl)cc1N1CCCCC1	TDP1 cell CPT inconclusive
Cn1cccc1C(=O)N1CCC2(CCCN(C(=O)Nc3ccccc3)C2)CC1	none (no result: HT1080 IDH1KD tx, KB-3-1 tox, HT1080NT lethal, KB-V1 cytotox)
C=CCn1c(SCC(=O)N(CC)C2CCS(=O)(=O)C2)nc2scc(-c3ccccc3)c2c1=O (centres undefined)	TDP1 cell noCPT inconclusive, TDP1 cell CPT inconclusive, KB-V1 cytotox 10µM
CCN(CC)c1ccc(/C=N/NC(=S)NCc2ccccc2)c(O)c1	HT1080 IDH1KD tx inconclusive, KB-3-1 tox 7.31µM, TDP1 cell noCPT inconclusive, TDP1 cell CPT inconclusive
Cc1ccc(NC(=O)C(C)N2C(=O)C3CC=C(Cl)CC3C2=O)cc1 (centres undefined)	none
COC(=O)C1(NC(=O)NC2CCCCC2)CCCCC1	none
CC(NS(=O)(=O)c1cccc(S(=O)(=O)c2ccccc2)c1)C(=O)O (centres undefined)	TDP1 cell CPT inconclusive
COc1ccc(N2CCN(C(=O)C3CCN(S(=O)(=O)c4cnc[nH]4)CC3)CC2)cc1	KB-V1 cytotox inconclusive (no result: HT1080 IDH1KD tx, HT1080NT lethal)
CC(C)(C)OC(=O)N1CCC(C(=O)Nc2cccc(C(=O)NCCCCc3ccccc3)c2)CC1	TDP1 cell noCPT inconclusive, TDP1 cell CPT inconclusive
CC1CCCN(CCCNC(=O)C2CC(=O)N(CCc3ccccc3)C2)C1 (centres undefined)	none
CC(=O)Oc1c(C)cc(Cl)cc1C(=O)Nc1ccc([N+](=O)[O-])cc1Cl	HT1080 IDH1KD tx 1.2µM, KB-3-1 tox 7.3µM, TDP1 cell noCPT 0.46µM, HT1080NT lethal inconclusive, TDP1 cell CPT 0.52µM
